Compound activity as filed in PubChem BioAssay.
Sampled rows, rich in hits. Any-hit rate of the full collection: about 3.6%.
AmpC inh detg – inhibitors of E. coli AmpC beta-lactamase with detergent. P00811. AmpC hydrolysis of nitrocefin, absorbance 480 nm, 0.01% Triton. Potency, µM (doses to about 114 µM), without a hit: top-dose activity change, negative = inhibition, actives largely listed as inhibitors. actives 0.041% (n = 370,000). AID 485294;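 note: 0% = no-compound wells and -100% = no-enzyme wells; nearly all actives have a fitted effect of over 25% in size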
Target sequence (P00811 whole entry, looked up): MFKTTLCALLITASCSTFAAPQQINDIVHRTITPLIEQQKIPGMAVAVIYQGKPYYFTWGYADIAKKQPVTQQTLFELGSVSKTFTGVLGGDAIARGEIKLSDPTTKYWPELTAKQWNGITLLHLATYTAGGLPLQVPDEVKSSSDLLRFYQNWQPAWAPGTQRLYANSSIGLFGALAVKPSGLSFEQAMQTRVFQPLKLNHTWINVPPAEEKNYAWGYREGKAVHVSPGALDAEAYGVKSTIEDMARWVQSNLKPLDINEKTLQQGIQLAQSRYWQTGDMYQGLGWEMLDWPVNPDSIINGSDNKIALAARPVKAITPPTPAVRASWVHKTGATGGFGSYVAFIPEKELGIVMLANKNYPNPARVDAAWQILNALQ
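20 mM phosphate pH 7.0 + 0.01% (detergent screen) or 0.0001% Triton X-100; 5.3 nM AmpC reagent; cpd preinc 15 min RT; nitrocefin (800 uM stock) to start; A480 q20 s × 4 min; Activity was normalised to no-enzyme and no-compound control wells.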
Giardia FBPA inh – blocks Giardia fructose-bisphosphate aldolase activity; Potency, µM (titrated, usually from 59.6 µM), for the others: at the highest dose activity, negative = inhibition, actives largely listed as inhibitors; AID 2451; purified Giardia FBPA; A8B2U2; actives 0.71% (n = 290,000); note: nearly all actives have a fitted effect of over 55% in size
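Giardia FBPA (40 nM reagent) was preincubated 10 min at RT with compound (up to 57.5 uM final), then substrate plus GAPDH/TPI/NAD/arsenate coupling system with diaphorase/resazurin was added; resorufin fluorescence (525/598 nm) was read after 20 min.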
AmpC no deterg – AmpC beta-lactamase inhibition without detergent; actives 0.52% (n = 330,000); Potency, µM (doses to about 57.1 µM), for the others: at the top dose activity change, negative = inhibition, actives largely listed as inhibitors; P00811; AmpC nitrocefin hydrolysis, absorbance 480 nm, 0.0001% Triton;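 note: plate controls were no compound for no effect and no enzyme for full effect; nearly all actives have a fitted effect of over 20% in size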
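AmpC (5.3 nM in the dispensed reagent) in 20 mM phosphate pH 7.0 with 0.01% (detergent screen) or 0.0001% Triton X-100 was preincubated with compounds for 15 min at room temperature. Nitrocefin was then added from an 800 uM solution, and hydrolysis was followed at 480 nm.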
Sm TGR block – inhibitors of Schistosoma mansoni thioredoxin glutathione reductase; Potency, µM (doses to about 114 µM), inactives show at the highest dose activity change, negative = inhibition, hits mostly inhibitors; purified TGR, DTNB reduction, TNB absorbance 405 nm; actives 3% (n = 360,000); AID 485364; note: nearly all actives have a fitted effect of over 60% in size
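TGR 20 nM + NADPH 100 uM (dispensed conc.), cpd preinc 15 min RT; start with NADPH (500 uM addition) then DTNB (15 mM addition). Kinetic TNB absorbance, 405 nm filter. Four-parameter Hill fit across titration.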
An asterisk follows results filed as active; ? = inconclusive; . = no result given; [ ] = remark or other dose. Calls come from the whole dose curve; as a rule, active = well fitted curve in the direction sought with a large enough effect; inconclusive = small, poorly fitted or top-dose-only effect, or another doubt; inactive = no such curve, though single readings can be large; an effect the other way counts as inactive or inconclusive. Unless noted, % is set by controls: 0 for no effect and ±100 for the full control effect; potency is the fitted concentration of half-maximal effect.

SMILES	AmpC inh detg	Giardia FBPA inh	AmpC no deterg	Sm TGR block
CC(/C=N/NC(=O)c1ccc(CN2c3cccc4cccc(c34)S2(=O)=O)cc1)c1ccccc1 (configuration not stated)	-5%	-1%	-42%	3%
Cc1ccc(N2C(=O)CSCC2=O)cc1	?	0%	-15%	3%
CCN(Cc1ccccc1)C(=O)c1sc2nc3n(c(=O)c2c1C)CCCC3	5%	.	.	-20%
O=C(O)C1CSC(c2coc3ccccc3c2=O)N1 (configuration not stated)	?	-10%	-14%	2.5µM*
C/C(=N\NC(=O)c1cccs1)c1c(O)cc(C)oc1=O	-3%	.	-23%	-9%
Cc1[nH]c2ccccc2c1/C=N/NC(=O)c1cccc(F)c1	0%	-10%	-30%	0%
CCC1CCCCN1CC(=O)c1c(C)[nH]c2ccccc12 (configuration not stated)	-19%	-16%	-9%	45µM*
CCOC(=O)c1cc(-c2ccco2)nc2c1c(C)nn2-c1ccccc1	-7%	-1%	-16%	8.9µM*
COc1cc(C(=O)OCC(=O)Nc2cc(S(=O)(=O)N3CCOCC3)ccc2C)ccc1OCC(C)C	-16%	.	150%	-20%
Cc1ccc(Cl)cc1N1CCN(C(=O)C2CCN(c3nnc(-n4cccc4)s3)CC2)CC1	?	5%	1.8µM*	1%
COc1ccc(C(=O)Nc2ccc3nc(C)c(C)nc3c2)cc1	1%	1%	-9%	1%
COCCn1c(C)cc(O)c(C(c2ccc(OC)cc2)N2CCN(c3ccccc3)CC2)c1=O (configuration not stated)	-3%	.	.	8.9µM*
O=C1COc2ccc(C(=O)CCl)cc2N1	-5%	-11%	-10%	3.5µM*
CC(=O)Nc1sc(N/N=C/c2ccccc2F)nc1-c1ccc(C)cc1	-2%	-9%	-39%	32µM*
Cc1ccc(S(=O)(=O)N2CCN(C(=O)CSc3ncc(C(F)(F)F)cc3Cl)CC2)cc1	4%	2%	8%	35µM*
CCC(=O)NC(c1ccc(Cl)cc1Cl)c1ccc2cccnc2c1O (configuration not stated)	-11%	?	-17%	0%
Cc1nn(-c2ccccc2)c2nc(-c3ccncc3)cc(C(=O)NCc3ccco3)c12	-20%	12%	69%	45µM*
Cc1cc(C)cc(NC(=O)CSc2ccc(-c3ccco3)nn2)c1	-1%	-2%	-15%	22µM*
O=C(Nc1ccc(F)cc1)Nc1ccc(S(=O)(=O)N2CCCC2)cc1	1%	.	-30%	-12%
COCCNC(=O)/C(C#N)=C\c1ccc(CNC(=O)C(=O)Nc2ccc(C)c(C)c2)o1	4%	-8%	-2%	.
CN(CCC#N)C(=O)COC(=O)c1c2c(nc3ccccc13)/C(=C/c1ccco1)CC2	-11%	?	67%	10µM*
Cc1ccc(-c2ccccc2NC(=O)CS(=O)CC(=O)Nc2ccc(C)c(Cl)c2)o1 (configuration not stated)	-2%	6%	-21%	-25%
Nc1c(C(O)(C(F)(F)F)C(F)(F)F)ccc2ccccc12	-5%	-16%	26%	40µM*
Cc1cccc(CSCc2ccc(C(=O)O)o2)c1	-8%	20%	-20%	50µM*
COc1cccc(CNC(=O)CCCNC(=O)c2ccc(Cl)cc2)c1	-3%	.	30%	22µM*
SMILES	AmpC inh detg	Giardia FBPA inh	AmpC no deterg	Sm TGR block
C#CCSc1nnc(CNS(=O)(=O)c2ccc(Br)cc2)n1C	-9%	.	-17%	10µM*
CCC(C)NC(=S)N1CCN(C)CC1 (configuration not stated)	2%	?	-16%	9%
O=C(CN1C(=O)S/C(=C\c2ccc(-c3cc(C(=O)O)ccc3Cl)o2)C1=O)Nc1ccc2c(c1)OCO2	79µM*	.	-36%	-24%
O=C(c1ccco1)N1CCN(C2=NS(=O)(=O)c3ccccc32)CC1	-5%	6%	-17%	-8%
CCCC1c2ccc(C)n2CCN1C(=O)Nc1ccccc1Cl (configuration not stated)	-13%	?	-15%	35µM*
COc1ccc(C(=O)Nc2ccc(-c3ccc(C)o3)cc2)cc1S(=O)(=O)N1CCOCC1	6%	0%	53%	50µM*
CC(=O)Nc1ccc(OS(=O)(=O)O)cc1	.	7%	.	.
CC(C)(C)c1cnnn1-c1ccc(C(=O)CCl)cc1	?	8%	-7%	8.9µM*
CCOC(=O)N1CCN(C(=O)c2ccc(-n3c(=S)[nH]c4ccccc4c3=O)cc2)CC1	-1%	0%	-59%	0%
COc1cccc(NC(=O)Cc2ccccc2)c1	?	1%	-11%	-11%
COC(=O)c1c(C)oc(C)c1S(=O)(=O)N(C)C1CCCCC1	2%	6%	10%	45µM*
COc1ccc(C(=O)NCCCNC(=O)c2cccnc2)cc1Br	?	-3%	-7%	-12%
CCCn1c(SCC(=O)Nc2cccnc2Cl)n[nH]c1=O	.	.	-19%	.
COc1ccc(-c2cc(C)no2)cc1S(=O)(=O)NCc1ccco1	-7%	.	.	32µM*
CC1CN(S(=O)(=O)c2cccc(C(=O)NCc3ccccn3)c2)CC(C)O1 (configuration not stated)	.	.	9%	.
NS(=O)(=O)c1cccc(NC(=O)CCSc2ccc(Cl)cc2)c1	?	11%	-23%	18µM*
O=C(NCc1ccccc1)C(=O)NCC(c1cccs1)S(=O)(=O)c1cccs1 (configuration not stated)	-1%	.	.	?
CC1CCOC(c2coc3ccccc3c2=O)O1 (configuration not stated)	-3%	2%	-13%	-7%
O=C(COc1cccc2c1CCN(Cc1ccccc1F)C2=O)N1CCCCC1	?	4%	25%	89µM*
O=P(C1=C(N2CCOCC2)/C(=C\c2ccccc2)CC1)(N1CCOCC1)N1CCOCC1	-9%	11%	147%	45µM*
COc1ccc(OC)c(S(=O)(=O)N2CCN(c3ccccc3)CC2)c1	?	9%	-8%	-4%
